# Measurements taken from ChEMBL document CHEMBL3988442, “University of Dundee, Small-Polar-MMV Screening Library” (2021).
# Assays:
# [1] = target: T1, Aspartate--tRNA(Asp/Asn) ligase (Mycobacterium tuberculosis (strain ATCC 25618 / H37Rv)) (UniProt P9WFW3); assay: Assay for Asp RNA synthetase-1 from Mycobacterium tuberculosis; type: functional; design: scale not given: direction of the effect not stated beside the values; conditions: 30 µM; also: in the data most compounds retested in dose-response had high values
# T1 sequence (whole entry): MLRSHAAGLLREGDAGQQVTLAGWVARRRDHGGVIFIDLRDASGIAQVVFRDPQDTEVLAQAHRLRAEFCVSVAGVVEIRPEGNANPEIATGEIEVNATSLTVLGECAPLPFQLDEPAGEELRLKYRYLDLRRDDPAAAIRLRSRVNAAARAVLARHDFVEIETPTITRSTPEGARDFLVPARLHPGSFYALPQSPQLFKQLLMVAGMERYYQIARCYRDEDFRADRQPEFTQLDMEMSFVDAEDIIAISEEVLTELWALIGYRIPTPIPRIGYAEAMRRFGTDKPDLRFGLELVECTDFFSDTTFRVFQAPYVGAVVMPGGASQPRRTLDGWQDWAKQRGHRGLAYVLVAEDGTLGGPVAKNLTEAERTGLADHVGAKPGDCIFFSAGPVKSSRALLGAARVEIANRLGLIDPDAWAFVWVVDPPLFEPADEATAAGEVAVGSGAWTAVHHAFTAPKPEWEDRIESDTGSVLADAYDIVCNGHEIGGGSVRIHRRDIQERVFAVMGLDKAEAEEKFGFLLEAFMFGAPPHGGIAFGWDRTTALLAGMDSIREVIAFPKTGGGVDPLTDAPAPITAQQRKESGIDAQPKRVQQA
# [2] = target: Shiga toxin 2 (Escherichia coli O157:H7) (UniProt P09385+P09386); assay: E. coli 0.157:H7 Shiga Toxin SOP - stx2 screening assay; type: functional; design: scale not given: direction of the effect not stated beside the values; conditions: 30 µM
compound,measurement,setting,value
COCCOc1ccc(NC(=O)C2CCCN(C(N)=O)C2)cn1 (stereo unspecified),Percent Effect,[1],-2.23%
same,Percent Effect,[2],-2.19%
c1cnc(N2CCCC(NCc3cccc4c3OCCO4)C2)nc1 (stereo unspecified),Percent Effect,[1],-1.35%
same,Percent Effect,[2],4.24%
CCc1ccc(C(=O)NC2CCN(c3cnn(C)c3)C2=O)o1 (stereo unspecified),Percent Effect,[1],3.57%
same,Percent Effect,[2],-7.19%
Cc1cc(C)c(CNC(=O)NCC2CCCO2)c(=O)[nH]1 (stereo unspecified),Percent Effect,[1],-3.97%
same,Percent Effect,[2],24.8%
Cc1ccc(C(N)c2cccc(S(C)(=O)=O)c2)cc1 (stereo unspecified),Percent Effect,[1],-0.691%
same,Percent Effect,[2],-0.145%
CN(C)S(=O)(=O)c1ccc(CN2CCCC2c2ccccc2)o1 (stereo unspecified),Percent Effect,[1],4.24%
same,Percent Effect,[2],-1.81%
Cc1nn(C)c(C)c1C(=O)N1CCOCC1CC(=O)c1ccco1 (stereo unspecified),Percent Effect,[1],1.17%
same,Percent Effect,[2],-5.88%
Cc1ccc(NC2CCN(C(=O)Cc3ccc(C#N)cc3)CC2)nn1,Percent Effect,[1],4.2%
same,Percent Effect,[2],-11.6%
Cc1nnc2n1CCN(C(=O)c1cc(Cl)c(Cl)n1C)C2,Percent Effect,[1],-1.68%
same,Percent Effect,[2],8.23%
CSCc1cccc(S(=O)(=O)NCCCN2CCOCC2)c1,Percent Effect,[1],13.9%
same,Percent Effect,[2],-32.1%
NC(=O)C1CCN(c2nc3nccc(-c4ccccc4)c3c(=O)[nH]2)CC1,Percent Effect,[1],-4.72%
same,Percent Effect,[2],-30.6%
Cc1noc([C@H]2C[C@@H]3CCN(C(=O)N(C)C)C[C@H]3O2)n1,Percent Effect,[1],3.32%
same,Percent Effect,[2],-1.56%
CC(C)c1nnc2n1CCN(C(=O)c1ccc(-n3cnnc3)cc1)C2,Percent Effect,[1],-3.86%
same,Percent Effect,[2],-19.9%
Cc1ncc(CNC(=O)CCOc2ccccc2)c(C2CCCN2C)n1 (stereo unspecified),Percent Effect,[1],5.05%
same,Percent Effect,[2],-10.2%
Cn1ncc(C(=O)N2CCCC(n3cccn3)C2)c1C1CC1 (stereo unspecified),Percent Effect,[1],3.87%
same,Percent Effect,[2],-7.05%
Cc1nccn1C1CCCN(C(=O)c2ccc3c(c2)COC3)C1 (stereo unspecified),Percent Effect,[1],-1.72%
same,Percent Effect,[2],-16.7%
Cc1nnc(NCC2(c3ccccc3)CC2)c(C#N)c1C,Percent Effect,[1],1.73%
same,Percent Effect,[2],15.4%
NC(=O)C1CCN(C(=O)CCn2ccc3cc(Br)ccc32)CC1,Percent Effect,[1],0.306%
same,Percent Effect,[2],12.4%
O=C(CCc1cccs1)N1CCC(N2CCNC2=O)CC1,Percent Effect,[1],-2.08%
same,Percent Effect,[2],-4.13%
COc1ccc(CNCc2ccnc(N3CCOCC3)c2)cc1OC,Percent Effect,[1],-2.66%
same,Percent Effect,[2],-52.5%
COCCCNC(=O)CCn1nc(C)c2ccccc21,Percent Effect,[1],-2.88%
same,Percent Effect,[2],-11.5%
O=C(CN1CCCC(c2ccc(C(=O)O)cc2)C1)NC1CC1 (stereo unspecified),Percent Effect,[1],-1.07%
same,Percent Effect,[2],6.8%
COC(=O)C(NC(=O)C(C)C)c1cc(F)ccc1F (stereo unspecified),Percent Effect,[1],-0.455%
same,Percent Effect,[2],15.2%
CN(C)C(=O)c1ccc2c(c1)N(C)C(CC(=O)NC(C)(C)CO)CO2 (stereo unspecified),Percent Effect,[1],1.87%
same,Percent Effect,[2],-25.6%
CC(c1ccc(Cl)cc1)N1CCN(CCNS(C)(=O)=O)CC1 (stereo unspecified),Percent Effect,[1],1.42%
same,Percent Effect,[2],-11.7%
O=C(c1cc[nH]n1)N1CCCC(c2cccc(-n3ccnc3)n2)C1 (stereo unspecified),Percent Effect,[1],-2.72%
same,Percent Effect,[2],9.34%
Cc1nc(C)c(CC(=O)N2C[C@H]3CC[C@@H]2CN(C(=O)N(C)C)C3)c(=O)[nH]1,Percent Effect,[1],0.0987%
same,Percent Effect,[2],-13.6%
Cc1ncc2c(n1)CCN(Cc1nc3ccccc3o1)C2,Percent Effect,[1],6.98%
same,Percent Effect,[2],-21.4%
COC(=O)c1ccc(N2CCN(CCN3CCOCC3)C(C)C2)cc1 (stereo unspecified),Percent Effect,[1],-8.26%
same,Percent Effect,[2],32.4%
O=C(Cc1ccsc1)N1CCC(n2nc(-c3ccco3)ccc2=O)CC1,Percent Effect,[1],-0.938%
same,Percent Effect,[2],18.8%
Cc1cnn(CC2CN(CCc3ccncc3)CCO2)c1 (stereo unspecified),Percent Effect,[1],8.62%
same,Percent Effect,[2],-2.69%
O=C1CC2(CCN(CC3CCOC3)CC2)CN1Cc1cc(F)cc(F)c1 (stereo unspecified),Percent Effect,[1],-4.88%
same,Percent Effect,[2],2.13%
CCCOc1cc(C)ccc1NC(=O)NCCC(=O)N(C)C,Percent Effect,[1],2.21%
same,Percent Effect,[2],-4.42%
COC(=O)C(c1cc(F)ccc1F)N(C)C(=O)c1ccnc(C)n1 (stereo unspecified),Percent Effect,[1],-0.393%
same,Percent Effect,[2],-2.56%
O=C(Nc1cccc(CN2CCOC2=O)c1)N1CCSCC1,Percent Effect,[1],-4.15%
same,Percent Effect,[2],-52.5%
CNc1nc(CNC(=O)Nc2ccccc2-c2noc(C)n2)cs1,Percent Effect,[1],-2.92%
same,Percent Effect,[2],13.1%
Cc1nc(CN2CC3(CCN(c4ncc(F)cn4)C3)CC2=O)cs1 (stereo unspecified),Percent Effect,[1],3.16%
same,Percent Effect,[2],-4.09%
Cn1cc(N2CC3(CCN(S(=O)(=O)C4CC4)C3)CC2=O)cn1 (stereo unspecified),Percent Effect,[1],-0.32%
same,Percent Effect,[2],-17.6%
Cc1cnn(CC2CCCN2C(=O)c2cccc(CC#N)c2)c1 (stereo unspecified),Percent Effect,[1],-1.43%
same,Percent Effect,[2],8.24%
CCN1CCN(CC(C)(O)c2cccc(C(F)(F)F)c2)CC1 (stereo unspecified),Percent Effect,[1],3.38%
same,Percent Effect,[2],6.41%
CC(C)N1CCO[C@H]2CN(C(=O)c3ccoc3)C[C@H]21,Percent Effect,[1],8.86%
same,Percent Effect,[2],-1.73%
CNC(=O)c1ccc(CN(C(=O)c2scnc2C)C2CC2)cc1,Percent Effect,[1],-2.83%
same,Percent Effect,[2],-32.1%
COCC1CN(C(=O)COc2ccccc2)Cc2cn(C)nc21 (stereo unspecified),Percent Effect,[1],1.18%
same,Percent Effect,[2],0.0839%
COCCN1C[C@@H]2CN(Cc3ccsc3)CCC[C@]2(C(=O)O)C1,Percent Effect,[1],2.26%
same,Percent Effect,[2],-14.2%
CC(C)Cc1noc(CN2CCN(CCOc3ccc(Cl)cc3)CC2)n1,Percent Effect,[1],0.745%
same,Percent Effect,[2],10.8%
C=Cc1ccc(C(=O)N2CCCC(Nc3ccc(OC)cc3)C2)cc1 (stereo unspecified),Percent Effect,[1],1.04%
same,Percent Effect,[2],-6.01%
CCOCC1CN(Cc2ccoc2)Cc2nn(CC3CC3)cc21 (stereo unspecified),Percent Effect,[1],6.32%
same,Percent Effect,[2],-16.8%
O=S(=O)(Nc1cnn(C2CCOCC2)c1)c1ccc(F)c(F)c1,Percent Effect,[1],3.75%
same,Percent Effect,[2],1.76%
COc1ccccc1CC(=O)NS(=O)(=O)c1ccc(C(N)=O)cc1,Percent Effect,[1],1.21%
same,Percent Effect,[2],7.74%
CNS(=O)(=O)c1cccc(CNC(=O)c2c(C)nn(C)c2C)c1,Percent Effect,[1],-4.44%
same,Percent Effect,[2],8.19%
CC(C)NC(=O)N1CCN(Cc2ccccn2)CC2(CC(=O)N(C)C2)C1 (stereo unspecified),Percent Effect,[1],-0.228%
same,Percent Effect,[2],-14.2%
O=C(C1CCOCC1)N1CCO[C@H]2[C@@H](OCc3ccncc3)CC[C@@H]21,Percent Effect,[1],-4.8%
same,Percent Effect,[2],22.7%
COc1ccc(CN2CCn3c(CNS(C)(=O)=O)nnc3C2)cc1,Percent Effect,[1],1.39%
same,Percent Effect,[2],-6.04%
CN(C)[C@@H]1CCN(c2ncccn2)[C@H]1Cc1ccccc1,Percent Effect,[1],-0.0594%
same,Percent Effect,[2],-1.36%
Cc1nc(COC[C@@H]2CCC[C@@]23CNCCO3)cs1,Percent Effect,[1],19.4%
same,Percent Effect,[2],-7.74%
O=C(Nc1ccccc1OC(F)F)C1=NN(c2ccccc2)C(=O)CN1,Percent Effect,[1],9.31%
same,Percent Effect,[2],-3.57%
CS(=O)(=O)N1CCOC2(CCCN(c3cnccn3)C2)C1 (stereo unspecified),Percent Effect,[1],-5.91%
same,Percent Effect,[2],-3.98%
CCCn1nc2c(cc1=O)CN(Cc1nc(CCOC)no1)CC2,Percent Effect,[1],16.9%
same,Percent Effect,[2],-17.7%
CC(COc1ccc(F)cc1F)NC(=O)NCCN1CCOCC1 (stereo unspecified),Percent Effect,[1],-1.71%
same,Percent Effect,[2],-3.82%
CCOc1ccc(Cl)c(C(=O)N2CCN(CCO)CC2)n1,Percent Effect,[1],0.455%
same,Percent Effect,[2],15.7%
CCCC(C)(C)NC(=O)c1ccc(CC2CC(=O)NC2=O)cc1 (stereo unspecified),Percent Effect,[1],-0.604%
same,Percent Effect,[2],-9.64%
Cc1ccc(CN(Cc2ccccn2)C2CC(C)(C)NC(C)(C)C2)s1,Percent Effect,[1],-5.4%
same,Percent Effect,[2],15.6%
O=C(NCc1csc(Br)c1)c1ccncc1,Percent Effect,[1],-0.335%
same,Percent Effect,[2],-44.3%
CCc1c(C)nc2n(c1=O)CC(C(=O)Nc1ccccc1F)CS2 (stereo unspecified),Percent Effect,[1],-3.83%
same,Percent Effect,[2],-4.39%
CCc1c(C)nc2n(c1=O)CC(C(=O)Nc1nc3c(s1)CCCC3)CS2 (stereo unspecified),Percent Effect,[1],2.32%
same,Percent Effect,[2],-5.2%
CCN(c1ccc(C(=O)NCCCN2CCCC2)cc1)S(=O)(=O)CC,Percent Effect,[1],2.52%
same,Percent Effect,[2],-46.4%
CC(C)c1nc(C2CCCN2CCc2ccncc2)no1 (stereo unspecified),Percent Effect,[1],1.61%
same,Percent Effect,[2],-7.28%
O=C(O)c1nnn(-c2ccc(OC(F)(F)F)cc2)c1-c1ccncc1,Percent Effect,[1],4.91%
same,Percent Effect,[2],-8.85%
CNc1cc(C)nc(C2CN(Cc3ccc(C)nc3)CCO2)c1 (stereo unspecified),Percent Effect,[1],0.61%
same,Percent Effect,[2],3.79%
COc1ccc(-c2nc(CN3CC(n4cc(C)cn4)C3)no2)cc1,Percent Effect,[1],6.9%
same,Percent Effect,[2],-20.1%
COc1cc(C(=O)N2CCC(c3n[nH]c(C4CC4)n3)CC2)ccc1C,Percent Effect,[1],-0.859%
same,Percent Effect,[2],3.06%
CC(C)n1cc(S(=O)(=O)N2CCCCC2)cn1,Percent Effect,[1],-0.668%
same,Percent Effect,[2],-17.6%
CCOCCn1c(=O)[nH]c2cc(C(=O)N(C)Cc3nc(C)cs3)ccc21,Percent Effect,[1],1.06%
same,Percent Effect,[2],-4.35%
